Laboratory results reported in PubChem BioAssay (NCATS).
A number with no mark means an inactive call. Inconclusive results are not listed. Entries that show only a call come without a potency. Activity calls are given as the source filed them. Unless noted, the call rests on the fitted dose curve; in most records, active means well fitted curve in the direction sought with a large enough effect; inconclusive means small, poorly fitted or top-dose-only effect, or another doubt; inactive means no such curve, though single readings can be large; an effect the other way counts as inactive or inconclusive.

Legend:
[1] = biological target: Cytochrome P450 2D6 (Homo sapiens) (UniProt P10635); assay: qHTS Assay for Inhibitors and Substrates of Cytochrome P450 2D6 (AID 891); further: nearly all actives have a fitted effect of over 60% in size; further: potency means the concentration at half of the fitted maximal effect;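 on activity change, negative = inhibition: luciferin methyl ether substrate demethylated by CYP2D6 with NADPH regeneration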
Summary of the method: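 Human CYP2D6 (5 nM) with 30 uM Luciferin-ME EGE (at Km) in 100 mM KPO4, compound preincubated 10 min, then NADPH regeneration system for 60 min at room temperature. Luciferin read by luminescence; normalized to 1.43 uM quinidine.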

[2] = biological target: Cytochrome P450 2C19 (Homo sapiens) (UniProt P33261); assay: qHTS Assay for Inhibitors and Substrates of Cytochrome P450 2C19 (AID 899); further: nearly all actives have a fitted effect of over 60% in size; further: potency means the concentration at half of the fitted maximal effect
Summary of the method: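 Reactions contain 5nM enzyme, 10uM Luciferin-H EGE (KM) and 50mM KPO4; compound preincubates 10 min at 37C, NADPH regeneration starts turnover for 60 min. Luminescence after detection reagent gives activity.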

[3] = biological target: Cytochrome P450 3A4 (Homo sapiens) (UniProt P08684); assay: qHTS Assay for Activators of Cytochrome P450 3A4 (AID 885); further: nearly all actives have a fitted effect of over 65% in size; further: potency means the concentration at half of the fitted maximal effect
Summary of the method: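 Quantitative HTS format: compounds preincubated with 20nM human CYP3A4 and Luciferin-PPXE substrate at KM, reaction started by NADPH regeneration, stopped after 60 min, luciferase luminescence read 20 min later.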

[4] = biological target: Alpha-galactosidase (Coffea arabica) (UniProt Q42656); assay: Counterscreen for Glucocerebrosidase Inhibitors: qHTS Assay for Coffee Bean alpha-Galactosidase at pH 4.5 (AID 957); further: series mostly up to about 77 µM
Summary of the method: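 Coffee bean alpha-galactosidase 2 nM, substrate 4-MU-alpha-Gal 80 uM, pH 4.5 citrate/Tween-20, 20 min RT. Cpd titration 0.7 nM–77 uM. Stop pH 10, fluorescence 365/440 nm; Hill-equation AC50.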

[5] = Confirmation and Secondary Assay for Modulators of Hemoglobin Beta Chain Splicing at IVS2 654 locus (AID 910);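 further: HeLa cells stably carrying EGFP split by mutant beta-globin IVS2-654 intron; per-well total GFP intensity by laser scanning cytometry after 2-day treatment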
Summary of the method: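 Readout: per-well total peak green fluorescence (488 nm ex, 500–520 nm em) from objects 5–250 µm, reflecting correct splicing of an EGFP-654 reporter. Compounds were applied for 2 days at 37 °C to overnight-plated HeLa EGFP-654 cells; controls were DMSO and 500 nM IVS2-654 PNA.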

[6] = qHTS Assay for Identification of Small Molecule Antagonists for NFkB Signaling Pathway (AID 895; active means well fitted inhibition curve with a large enough effect in the signal ratio, with a control signal flat, not every such curve was filed as active; the % refers to the signal ratio; further: potency means the concentration at half of the fitted maximal effect)
Summary of the method: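 Beta-lactamase reporter read-out (460 and 530 nm emission ratio, 405 nm excitation, 2 hrs substrate loading RT) after 5 hr stimulation with 10 pM TNF alpha in compound-treated NFkB-bla ME-180 cells in low-serum medium.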

[7] = biological target: Muscarinic acetylcholine receptor M1 (Rattus norvegicus) (UniProt P08482); assay: qHTS Assay for Antagonists of Acetylcholine Muscarinic M1 Receptor: Kinetic Measurement of Intracellular Calcium Response (AID 943); further: potency means the concentration at half of the fitted maximal effect; nearly all actives have a fitted effect of over 75% in size
Summary of the method: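 Rat M1-CHO cells, 2000/well, overnight → Fluo-4 no-wash dye with probenecid, 1 h 37C → compound 10 min, room temp → basal read 6 s → carbachol EC80 (100 nM) → 4 min kinetic read; peak/basal.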

[8] = biological target: Alpha-galactosidase (Coffea arabica) (UniProt Q42656); assay: Counterscreen for Glucocerebrosidase Inhibitors: qHTS Assay for Coffee Bean alpha-Galactosidase at pH 5.9 (AID 998)
Summary of the method: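 Compounds were titrated from 0.7 nM to 77 uM against green coffee bean alpha-galactosidase (2 nM) using 80 uM fluorogenic 4-methylumbelliferyl substrate. After 20 min at room temperature, reactions were stopped at pH 10 and read by fluorescence.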

[9] = biological target: Muscarinic acetylcholine receptor M1 (Rattus norvegicus) (UniProt P08482); assay: qHTS Assay for Antagonists of Acetylcholine Muscarinic M1 Receptor: Measurement of IP-One Response (AID 944); further: potency means the concentration at half of the fitted maximal effect; nearly all actives have a fitted effect of over 75% in size
Summary of the method: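 M1-CHO (rat), 2000 cells/well, overnight recovery; cpd 10 min; carbachol EC80 (200 nM), 30 min, HEPES buffer + 50 mM LiCl pH 7.4; IP-One HTRF, Ex 337, Em 620/665 nm.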

[10] = Confirmation and Secondary Assay for Modulators of Hemoglobin Beta Chain Splicing at IVS2 705 locus (AID 930);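 further: HeLa cells stably expressing the EGFP-705 splicing reporter; GFP fluorescence per well restored by corrected splicing of the IVS2-705 intron in EGFP; series mostly up to about 46 µM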
Summary of the method: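 Fluorescence gain (488 nm laser, 500-520 nm PMT) reflects restored correct splicing of a mutant IVS2-705 intron inside EGFP in stably transfected HeLa cells after 2-day compound treatment.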

Sequence of Cytochrome P450 3A4 (Homo sapiens) (P08684 whole entry, looked up): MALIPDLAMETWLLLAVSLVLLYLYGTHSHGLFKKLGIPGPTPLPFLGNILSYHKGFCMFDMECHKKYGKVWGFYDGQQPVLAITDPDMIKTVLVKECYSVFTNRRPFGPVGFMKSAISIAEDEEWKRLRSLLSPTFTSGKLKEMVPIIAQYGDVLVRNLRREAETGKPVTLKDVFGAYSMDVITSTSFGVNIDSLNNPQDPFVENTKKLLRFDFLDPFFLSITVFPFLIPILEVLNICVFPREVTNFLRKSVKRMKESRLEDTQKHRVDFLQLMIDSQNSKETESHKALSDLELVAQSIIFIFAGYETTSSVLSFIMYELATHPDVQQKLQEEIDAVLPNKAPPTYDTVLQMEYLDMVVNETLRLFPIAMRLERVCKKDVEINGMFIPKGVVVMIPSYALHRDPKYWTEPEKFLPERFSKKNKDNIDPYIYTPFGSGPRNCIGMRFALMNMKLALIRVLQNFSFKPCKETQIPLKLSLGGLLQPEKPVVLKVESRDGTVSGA
Sequence of Muscarinic acetylcholine receptor M1 (Rattus norvegicus) (P08482 whole entry, looked up): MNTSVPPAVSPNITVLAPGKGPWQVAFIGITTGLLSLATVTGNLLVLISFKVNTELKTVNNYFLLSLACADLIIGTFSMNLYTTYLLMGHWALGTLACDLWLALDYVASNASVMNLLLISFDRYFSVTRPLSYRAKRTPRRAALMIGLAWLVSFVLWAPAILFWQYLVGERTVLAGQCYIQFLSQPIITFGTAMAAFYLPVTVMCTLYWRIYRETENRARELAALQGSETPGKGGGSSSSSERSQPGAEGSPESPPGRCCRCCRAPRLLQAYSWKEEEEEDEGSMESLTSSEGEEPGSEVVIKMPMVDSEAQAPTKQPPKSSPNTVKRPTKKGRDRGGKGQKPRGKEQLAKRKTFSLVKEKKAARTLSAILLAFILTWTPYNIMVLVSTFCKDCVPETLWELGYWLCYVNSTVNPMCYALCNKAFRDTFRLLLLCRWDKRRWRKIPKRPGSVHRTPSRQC
Sequence of Cytochrome P450 2D6 (Homo sapiens) (P10635 whole entry, looked up): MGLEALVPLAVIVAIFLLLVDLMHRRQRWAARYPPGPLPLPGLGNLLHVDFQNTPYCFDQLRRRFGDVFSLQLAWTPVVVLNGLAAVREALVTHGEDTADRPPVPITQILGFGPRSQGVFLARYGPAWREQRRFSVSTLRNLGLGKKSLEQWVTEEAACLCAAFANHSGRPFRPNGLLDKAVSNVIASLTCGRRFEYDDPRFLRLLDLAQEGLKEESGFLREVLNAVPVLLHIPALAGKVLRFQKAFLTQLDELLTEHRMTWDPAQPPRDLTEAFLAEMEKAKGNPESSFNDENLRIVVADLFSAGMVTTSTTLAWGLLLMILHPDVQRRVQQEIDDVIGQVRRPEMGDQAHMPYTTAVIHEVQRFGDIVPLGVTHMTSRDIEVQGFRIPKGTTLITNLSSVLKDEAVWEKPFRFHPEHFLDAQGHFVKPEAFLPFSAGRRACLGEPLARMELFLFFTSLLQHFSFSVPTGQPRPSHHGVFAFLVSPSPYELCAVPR
Sequence of Cytochrome P450 2C19 (Homo sapiens) (P33261 whole entry, looked up): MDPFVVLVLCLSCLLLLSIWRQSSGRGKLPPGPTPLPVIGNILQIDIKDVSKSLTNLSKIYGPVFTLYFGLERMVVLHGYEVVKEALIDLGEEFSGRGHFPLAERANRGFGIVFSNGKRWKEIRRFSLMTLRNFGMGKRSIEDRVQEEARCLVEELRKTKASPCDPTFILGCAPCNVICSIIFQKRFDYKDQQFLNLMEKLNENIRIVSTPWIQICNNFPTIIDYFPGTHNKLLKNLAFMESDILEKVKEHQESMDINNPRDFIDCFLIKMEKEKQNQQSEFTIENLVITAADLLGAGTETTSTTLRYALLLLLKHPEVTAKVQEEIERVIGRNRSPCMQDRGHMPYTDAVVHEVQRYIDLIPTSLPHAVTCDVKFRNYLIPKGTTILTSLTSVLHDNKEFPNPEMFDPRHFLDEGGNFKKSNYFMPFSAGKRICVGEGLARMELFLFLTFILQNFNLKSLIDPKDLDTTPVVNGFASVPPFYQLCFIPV
Sequence of Alpha-galactosidase (Coffea arabica) (Q42656 whole entry, looked up): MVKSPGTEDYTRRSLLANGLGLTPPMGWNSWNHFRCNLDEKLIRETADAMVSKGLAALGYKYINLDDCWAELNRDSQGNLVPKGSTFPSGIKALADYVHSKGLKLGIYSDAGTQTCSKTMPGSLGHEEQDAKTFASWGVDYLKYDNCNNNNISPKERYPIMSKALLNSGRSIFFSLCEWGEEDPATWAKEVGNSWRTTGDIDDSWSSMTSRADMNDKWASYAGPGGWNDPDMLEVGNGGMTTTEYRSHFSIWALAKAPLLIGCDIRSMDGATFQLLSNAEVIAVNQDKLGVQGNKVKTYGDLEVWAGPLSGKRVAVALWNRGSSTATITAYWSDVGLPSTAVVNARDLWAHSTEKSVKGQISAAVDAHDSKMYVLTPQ

**Q.** For `CCN1CCC[C@@H](OC(=O)C(c2ccccc2)c2ccccc2)C1`, which Potency [1] is on record?
**A.** The Potency was 1.58 µM (active).

**Q.** With `O=NN(Cc1ccc(Cl)cc1)[C@@H](C(=O)O)c1ccccc1` as the molecule, how does the Potency [2] read?
**A.** The Potency was 0.398 µM (active).

**Q.** Which activity change, positive = activation [3] does the source give for `COC(=O)[C@H]1[C@H](c2ccccc2)C(=O)[C@@]2(O)c3ccccc3O[C@@]12c1ccccc1` here?
**A.** Its activity change, positive = activation is -48.2% [at 11.4 µM].

**Q.** For `C[C@@H](COc1ccccc1)N(CCCl)Cc1ccccc1`, which Potency [1] is on record?
**A.** The Potency was 1.58 µM (active).

**Q.** What about the outcome [4] of the same molecule?
**A.** Its outcome is “inactive”.

**Q.** Which Potency [3] does the source give for `CCN(CC)c1ccc2c(C)cc(=O)oc2c1` here?
**A.** The Potency was “inactive”.

**Q.** With `COC(=O)CCC(C)C1CCC2C3C(O)C[C@@H]4CC(O)CC[C@@]4(C)C3CC(O)[C@]12C` (stereo partly drawn) as the molecule, how does the Potency [3] read?
**A.** Its Potency is “inactive”.

**Q.** Which results are given for `CC(=O)[C@@H]1CC[C@@H]2[C@@H]3CCC4=CC(=O)CC[C@@]4(C)[C@H]3CC[C@]21C`?
**A.** Potency [3]: 3.98 µM (active); Potency [2]: 7.94 µM (active)

**Q.** For `COC(=O)[C@]1(C)CC[C@@]2(C)CC[C@@]3(C)C4=CCc5c(cc(O)c(O)c5C)[C@]4(C)CC[C@@]3(C)C2C1` (stereo partly drawn), which Potency [3] is on record?
**A.** Its Potency is “inactive”.

**Q.** And the Potency [5]?
**A.** The Potency was “inactive”.

**Q.** Which activity change, positive = activation [3] does the source give for `CCc1cc2c(nc1CC)CCN(CC/C(C)=N/OC)C2` here?
**A.** The activity change, positive = activation was -38.7% [at 11.4 µM].

**Q.** For `CCC1=C(C[C@H]2NCCc3ccccc32)C[C@@H]2c3cc(OC)c(OC)cc3CCN2C1`, which Potency [1] is on record?
**A.** Its Potency is 2.51 µM (active).

**Q.** For `C=C(Br)CN(C)CC(=C)Br`, which activity, negative = inhibition [2] is on record?
**A.** Its activity, negative = inhibition is 46.7% [at 11.4 µM].

**Q.** Which Potency [1] does the source give for `O[C@@H]1[C@@H]2c3cc4c(cc3CN3CCC(=C[C@@H]1O)[C@H]23)OCO4` here?
**A.** The Potency was 3.98 µM (active).

**Q.** For `CN1[C@@H](CC(=O)c2ccccc2)CCC[C@@H]1C[C@@H](O)c1ccccc1`, which Potency [6] is on record?
**A.** The Potency was 12.6 µM [stimulated with 10 pM TNF alpha] (active).

**Q.** What about the Potency [7] of the same molecule?
**A.** The Potency was 5.62 µM (active).

**Q.** And the outcome [4]?
**A.** The outcome was “inactive”.

**Q.** And the outcome [8]?
**A.** The outcome was “inactive”.

**Q.** For `Cc1c(N=C=O)cccc1N=C=O`, which Potency [3] is on record?
**A.** The Potency was “inactive”.

**Q.** For `O[Si@](CCCN1CCCCC1)(c1ccc(F)cc1)C1CCCCC1`, which Potency [3] is on record?
**A.** The Potency was “inactive”.

**Q.** And the Potency [1]?
**A.** The Potency was 0.501 µM (active).

**Q.** And the outcome [4]?
**A.** The outcome was “inactive”.

**Q.** What about the outcome [8] of the same molecule?
**A.** The outcome was “inactive”.

**Q.** With `N#CC(=C(/N)Sc1ccccc1N)/C(C#N)=C(/N)Sc1ccccc1N` as the molecule, how does the Potency [1] read?
**A.** The Potency was 0.02 µM (active).

**Q.** What about the outcome [4] of the same molecule?
**A.** The outcome was “inactive”.

**Q.** And the outcome [8]?
**A.** The outcome was “inactive”.

**Q.** What does the source list for `O=C1OC(=O)[C@@H]2[C@@H]1[C@@H]1CC[C@H]2O1`?
**A.** Potency [1]: inactive; outcome [4]: inactive

**Q.** Which Potency [1] does the source give for `O=C(C[n+]1ccc2ccccc2c1)c1ccc2ccc3ccccc3c2c1` here?
**A.** The Potency was 0.794 µM (active).

**Q.** With `COC(=O)[C@H]1C[C@H]2CC[C@H](O)C[C@H]2N1CC1CC1` as the molecule, how does the Potency [3] read?
**A.** Its Potency is “inactive”.

**Q.** With `COC(=O)[C@H]1[C@@H](c2ccccc2)[C@@]2(c3ccccc3)Oc3ccccc3[C@@]1(O)[C@@H]2O` as the molecule, how does the activity change, positive = activation [3] read?
**A.** The activity change, positive = activation was -40.9% [at 11.4 µM].

**Q.** What about the activity change, negative = inhibition [1] of the same molecule?
**A.** The activity change, negative = inhibition was 40.2% [at 11.4 µM].

**Q.** Which results are given for `CC(=O)[C@@H]1CC[C@@H]2[C@@H]3CC=C4C[C@H](OS(=O)(=O)O)CC[C@@]4(C)[C@H]3CC[C@]21C`?
**A.** Potency [3]: inactive; outcome [4]: inactive; outcome [8]: inactive

**Q.** With `CC(C)CCC[C@@H](C)[C@@H]1CC[C@@H]2[C@H]3CC[C@H]4C[C@@H](N)CC[C@@]4(C)[C@@H]3CC[C@]21C` as the molecule, how does the activity change, negative = inhibition [1] read?
**A.** Its activity change, negative = inhibition is 11% [at 11.4 µM].

**Q.** What about the activity, negative = inhibition [2] of the same molecule?
**A.** The activity, negative = inhibition was 61.6% [at 11.4 µM].

**Q.** Which activity, negative = inhibition [2] does the source give for `C[C@@]12CC[C@H]3[C@H](CC=C4C[C@@H](O)CC[C@@]43C)[C@@H]1CC[C@@H]2N(CCO)CCO` here?
**A.** Its activity, negative = inhibition is 79.2% [at 11.4 µM].

**Q.** With `O=C(O)c1cc2c(cc1S(=O)(=O)O)[C@H]1[C@@H]([C@H]3[C@H]2[C@@]2(Cl)C(Cl)=C(Cl)[C@]3(Cl)C2(Cl)Cl)[C@]2(Cl)C(Cl)=C(Cl)[C@@]1(Cl)C2(Cl)Cl` as the molecule, how does the activity change, positive = activation [3] read?
**A.** The activity change, positive = activation was -41.4% [at 11.4 µM].

**Q.** What does the source list for `O=c1[nH]c(=O)n([C@H]2C[C@H](O)[C@H](CO)O2)cc1/C=C\Br`?
**A.** Potency [3]: inactive; outcome [4]: inactive; outcome [8]: inactive

**Q.** With `CCC(C(=O)C(C)C(O)C(C)CCc1ccc(C)c(O)c1C(=O)O)C1OC(CC)(C2CC[C@@](O)(CC)C(C)O2)CC1C` (stereo partly drawn) as the molecule, how does the Potency [3] read?
**A.** The Potency was “inactive”.

**Q.** For `COC(C)C(O)(C(=O)OC1=CCN2CC[C@H](O)[C@H]12)C(C)C` (stereo partly drawn), which Potency [3] is on record?
**A.** The Potency was “inactive”.

**Q.** For `O[C@@H](c1cc(-c2ccccc2)nc2c1ccc1ccccc12)[C@@H]1CCCCN1`, which Potency [1] is on record?
**A.** The Potency was 3.16 µM (active).

**Q.** Which Potency [3] does the source give for `C[C@]12CCC3c4ccc(OC(=O)c5ccccc5)cc4CCC3C1CCC2=O` (stereo partly drawn) here?
**A.** The Potency was “inactive”.

**Q.** With `Clc1ccc(C(c2ccc(Cl)cc2)n2cc[n+](C[C@@H](OCc3ccc(Cl)cc3Cl)c3ccc(Cl)cc3Cl)c2)cc1` as the molecule, how does the Potency [1] read?
**A.** Its Potency is 0.0398 µM (active).

**Q.** What about the Potency [9] of the same molecule?
**A.** Its Potency is 14.1 µM (active).

**Q.** What about the outcome [4] of the same molecule?
**A.** The outcome was “inactive”.

**Q.** What about the outcome [8] of the same molecule?
**A.** The outcome was “inactive”.

**Q.** For `C[C@H](CCC(=O)O)[C@H]1CC[C@]2(C)[C@@H]3C(=O)C[C@H]4C(C)(C)[C@@H](O)CC[C@]4(C)[C@H]3C(=O)C[C@@]12C`, which activity, negative = inhibition [2] is on record?
**A.** Its activity, negative = inhibition is 60.6% [at 11.4 µM].

**Q.** With `CC(C)(C)c1ccc(OC(=O)Nc2ccc(O)c(C(=O)O)c2)cc1` as the molecule, how does the activity change, negative = inhibition [1] read?
**A.** Its activity change, negative = inhibition is 22.6% [at 11.4 µM].

**Q.** Which outcome [10] does the source give for `CC1=C(O)C(=O)C=C2C1=CC=C1[C@]2(C)CC[C@@]2(C)C3C[C@](C)(C(=O)O)CC[C@@]3(C)CC[C@@]12C` (stereo partly drawn) here?
**A.** The outcome was “inactive”.

**Q.** What does the source list for `CC(=O)O[C@@H]1[C@H]([N+]2(C)CCCCC2)C[C@@H]2[C@@H]3CC[C@@H]4C[C@@H](OC(C)=O)[C@H]([N+]5(C)CCCCC5)C[C@@]4(C)[C@H]3CC[C@]21C`?
**A.** Potency [7]: 8.91 µM (active); Potency [9]: 14.1 µM (active)

**Q.** For `COc1ccc(CCN(C)CCC[C@@](C#N)(c2ccc(OC)c(OC)c2)C(C)C)cc1OC`, which outcome [4] is on record?
**A.** The outcome was “inactive”.

**Q.** What about the outcome [8] of the same molecule?
**A.** Its outcome is “inactive”.
